For some of these results: Measured potencies and affinities stand elsewhere. Activity calls are given as the source filed them. How the calls were made is not given here.
Legend:
[1] = Ebola virus entry assay, green fluorescence channel
[2] = Ebola virus entry assay, blue channel fluorescence
[3] = Ebola virus entry assay, ratio channel
[4] = Ebola virus entry assay, green channel fluorescence
[5] = Ebola virus entry assay, reporter ratio channel; Channel type: primary
Wherever efficacy is given: 0% is about no effect.

CC(C)NCC(O)COc1ccc(COCCOC(C)C)cc1 (stereo not given)
active: AC50 [2] 15.8 µM | AC50 [3] 12.6 µM | AC50 [5] 12.6 µM
inactive: efficacy [1] 22.5% | outcome [4]

NC(N)=NN=C(/C=C/c1ccc([N+](=O)[O-])o1)/C=C/c1ccc([N+](=O)[O-])o1
inactive: efficacy [1] -41.4% | outcome [4]
active: AC50 [2] 3.16 µM | AC50 [3] 3.16 µM | AC50 [5] 3.16 µM

CC(=O)Oc1ccc(C(c2ccc(OC(C)=O)cc2)c2ccccn2)cc1
inactive: efficacy [1] -19% | outcome [2] | outcome [3] | outcome [4] | outcome [5]

NC(N)=N/N=C/c1c(Cl)cccc1Cl
active: AC50 [2] 28.2 µM | AC50 [3] 28.2 µM | AC50 [5] 28.2 µM
inactive: efficacy [1] -12.6% | outcome [4]

COc1ccc(CN(CCN(C)C)c2ccccn2)cc1
active: AC50 [2] 15.8 µM | AC50 [3] 15.8 µM | AC50 [5] 15.8 µM
inactive: efficacy [1] 22.5% | outcome [4]

C[C@]12CC[C@@H]3c4ccc(O)cc4CC[C@H]3[C@@H]1CCC2=O
active: AC50 [2] 3.55 µM | AC50 [3] 10 µM | AC50 [5] 10 µM
inactive: efficacy [1] 55% | outcome [4]

CCC(C)(C)c1ccc(CC(C)CN2C[C@@H](C)O[C@@H](C)C2)cc1 (stereo not given in full)
inactive: efficacy [1] -29.5% | outcome [3] | outcome [4]
active: AC50 [2] 39.8 µM | AC50 [5] 39.8 µM

CC(C)C[C@@H](N)C(=O)O
inactive: efficacy [1] 14.3% | outcome [2] | outcome [3] | outcome [4] | outcome [5]

Cc1ccc(CCn2c3c(c4cc(Cl)ccc42)CN(C)CC3)cn1
inactive: efficacy [1] 26.4% | outcome [4]
active: AC50 [2] 14.1 µM | AC50 [3] 17.8 µM | AC50 [5] 17.8 µM

Oc1ccc(Cl)cc1Cc1cc(Cl)ccc1O
active: AC50 [2] 3.55 µM | AC50 [3] 11.2 µM | AC50 [5] 11.2 µM
inactive: efficacy [1] 31.6% | outcome [4]

N=C(N)c1ccc2cc(OC(=O)c3ccc(N=C(N)N)cc3)ccc2c1
inactive: efficacy [1] 15% | outcome [2] | outcome [3] | outcome [4] | outcome [5]

CCOc1ccc2nc(S(N)(=O)=O)sc2c1
inactive: efficacy [1] 31.6% | outcome [2] | outcome [3] | outcome [4] | outcome [5]

CC(CNC1CCCCC1)OC(=O)c1ccccc1 (stereo not given)
active: AC50 [2] 8.91 µM | AC50 [3] 8.91 µM | AC50 [5] 8.91 µM
inactive: efficacy [1] 19.5% | outcome [4]

COCCc1ccc(OCC2CO2)cc1 (stereo not given)
inactive: efficacy [1] 25.5% | outcome [2] | outcome [3] | outcome [4] | outcome [5]

CCC1Nc2cc(Cl)c(S(N)(=O)=O)cc2S(=O)(=O)N1 (stereo not given)
inactive: efficacy [1] -28.2% | outcome [2] | outcome [3] | outcome [4] | outcome [5]

C[C@]12CC[C@@H]3c4ccc(O)cc4CC[C@H]3[C@@H]1C[C@@H](O)[C@@H]2O
inactive: efficacy [1] -24.2% | outcome [3] | outcome [4]
active: AC50 [2] 20 µM | AC50 [5] 35.5 µM

COC(=O)C1=C(C)NC(C)=C(C(=O)O[C@@H]2CCCN(Cc3ccccc3)C2)[C@@H]1c1cccc([N+](=O)[O-])c1
inactive: efficacy [1] 39.4% | outcome [3] | outcome [4]
active: AC50 [2] 39.8 µM | AC50 [5] 35.5 µM

CC(C)(Cc1c[nH]c2ccccc12)NCC(O)COc1ccccc1C#N (stereo not given)
active: AC50 [2] 35.5 µM | AC50 [3] 25.1 µM | AC50 [5] 25.1 µM
inactive: efficacy [1] 48.7% | outcome [4]

CC(C)n1nc(-c2cc3cc(O)ccc3[nH]2)c2c(N)ncnc21
inactive: efficacy [1] 37.9% | outcome [4]
active: AC50 [2] 2.82 µM | AC50 [3] 2.24 µM | AC50 [5] 2.24 µM

Cn1cnc2c1c(=O)[nH]c(=O)n2C
inactive: efficacy [1] -13.7% | outcome [2] | outcome [3] | outcome [4] | outcome [5]

CC(C)OC(=O)c1cc2c(OCC(O)CNC(C)(C)C)cccc2[nH]1 (stereo not given)
inactive: efficacy [1] -19.4% | outcome [4]
active: AC50 [2] 28.2 µM | AC50 [3] 31.6 µM | AC50 [5] 31.6 µM

C/C=C(/C(=C/C)c1ccc(O)cc1)c1ccc(O)cc1
active: AC50 [2] 28.2 µM
inactive: efficacy [1] -16.1% | outcome [3] | outcome [4] | outcome [5]

CC(=O)Oc1ccc2c(c1)CC[C@@H]1[C@@H]2CC[C@]2(C)[C@@H](O)CC[C@@H]12
inactive: efficacy [1] 11.1% | outcome [4]
active: AC50 [2] 35.5 µM | AC50 [3] 22.4 µM | AC50 [5] 22.4 µM

CCc1cc2cc(OC)c(OC)cc2c(Cc2ccccc2)n1
inactive: efficacy [1] 32.1% | outcome [3] | outcome [4]
active: AC50 [2] 25.1 µM | AC50 [5] 31.6 µM

Cc1c(-c2ccccc2)oc2c(C(=O)OCCN3CCCCC3)cccc2c1=O
inactive: efficacy [1] -55.6% | outcome [2] | outcome [3] | outcome [4] | outcome [5]

CO[C@]1(NC(=O)CSC(F)F)C(=O)N2C(C(=O)O)=C(CSc3nnnn3CCO)CO[C@H]21
inactive: efficacy [1] -28.6% | outcome [2] | outcome [3] | outcome [4] | outcome [5]

Source: PubChem BioAssay (NCATS)
